Drawing on PubChem BioAssay (NCATS), this text covers activity (max response) and Potency for 24 compounds.

Records with an inconclusive call do not appear. Active and inactive are the calls of the source. Calls come from the whole dose curve; as a rule, active = well fitted cell-killing curve with a large enough effect; inconclusive = small, poorly fitted or top-dose-only effect; inactive = flat fitted curve, though single readings scatter.
% is set by controls: 0 for no effect and ±100 for the full control effect.

This assay can be described thus: Cellular viability qHTS for adrenocortical cancer (ACC) cell line SW-13 (AID 1963989).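 For activity (max response): cells grown in serum-free medium with ITS supplement.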 Note: nearly all actives have a fitted effect of over 65% in size. The settings on record: SW-13 ACC cells viability, CellTiter-Glo, 48 h; activity (max response): stronger effect = lower value. The text has this: PI: Naris Nilubol, MD Surgical Oncology Program, National Cancer Institute (NCI) National Institute of Health (NIH), Bethesda, Maryland Adrenocortical cancer (ACC) is a rare malignancy with poor survival outcomes and few treatment options. Currently, mitotane is the only FDA-approved therapy for ACC. Although adjuvant radiation therapy is rarely utilized, it has the potential to improve survival in select cases. Through a quantitative high-throughput drug screen (qHTS), we identified auranofin (AF), a thioredoxin reductase (TXNRD) inhibitor, as a promising candidate drug. This study aims to evaluate whether AF can enhance the efficacy of radiation therapy in the treatment of ACC. Two human ACC cell lines, SW-13 and NCI-H295R, were screened using the National Center for Advancing Translational Sciences (NCATS) Pharmaceutical Collection (NPC) and the Mechanism Interrogation PlatE (MIPE) library (~4,991 compounds). CellTiter-Glo (Cat # G7570, Promega, Madison, WI) was utilized to measure cell viability. Described herein are the results of the corresponding viability assay.
PROTOCOL TABLE (as described by Inglese J, Shamu CE and Guy RK. 2007) SEQUENCE No. (e.g., 1, 2, 3, etc.); […] (e.g., Cells, Incubation, Reagent, etc.); VALUE; DESCRIPTION. 1; Cells; 5 uL; white, solid-bottom, 1536-well tissue-culture treated plates. 2; Time; overnight culture at 37C with 5% CO2. 3; Compounds and control; 23 nL; Kalypsis pin tool (Wako USA) equipped with a 1536-well pin head to transfer to the assay plates. 4; Time; 48 hours; 37C with 5% CO2. 5; Reagent; 4 uL; CellTiter-Glo luminescent substrate mix. 6; Time; 20 min at room temperature. 7; Detection; Luminescence; ViewLux plate reader NOTES (numbers refer to Sequence numbers above) 1. SW13 cells were harvested from a T175 flask and resuspended in ITS-supplemented DMEM serum-free medium at a concentration of 300 000 cells/mL. Then 5 uL of resuspended cells were dispensed into each well of white, solid-bottom, 1536-well tissue-culture-treated plates using a multidrop combi dispenser. The plates were covered with stainless steel gasket lids. 2-3. The plates were cultured overnight at 37C with 5% CO2. Twenty-three nL of compounds (eight selected concentrations from the NPC / MIPE) or positive control (10 mM stock of bortezomib) in DMSO was transferred to each well of the assay plate using a pin tool (Kalypsys, San Diego, CA, USA). The final concentration of the compounds in the 5 uL assay volume ranged from 0.5 nM to 46 uM. 4-6. After 48 hours of incubation at 37C and 5% CO2, 4 uL of CellTilter-Glo luminescent substrate mix (Promega, Madison, WI, USA) was added to each well. Then the plates were incubated for 20 minutes at room temperature. 7. After incubation, luminescence was measured using a ViewLux plate reader (PerkinElmer, Waltham, MA, USA) with a clear filter was used to measure the number of metabolically competent cells. To determine compound activity in the qHTS assay, the titration-response data for each sample was plotted and modeled by a four-parameter logistic fit yielding IC50 and efficacy (maximal response) values. […] REFERENCES: Inglese J, Shamu CE and Guy RK, Reporting data from high throughput screening of small molecule libraries, Nature Chemical Biology, 2007, 3(8): 438-441. doi.org/10.1038/nchembio0807-438.
(Quantitative high-throughput screening tests each substance at several concentrations.)
`COc1ccc2c(c1)C(=O)N(CCc1ccc(S(=O)(=O)NC(=O)NC3CCCCC3)cc1)C(=O)C2(C)C`: the activity (max response) is -10.4% (inactive). For `CN(C(=O)CCCOc1ccc2[nH]c(=O)ccc2c1)C1CCCCC1`, the activity (max response) is -3.83% (inactive). Still for that read-out and setting: for `O=C(CCBr)N1CCN(C(=O)CCBr)CC1` the value was -6.49% (inactive). Still for that read-out and setting: for `C=C[C@@H]1CN2CCC1C[C@H]2[C@H](O)c1ccnc2ccc(OC)cc12` (some centres undefined) the value was 5.73% (inactive); for `N[C@H](C(=O)O)[C@@H](O)c1ccc(O)c(O)c1`, 16% (inactive). On to `O=C(CCCN1CCN(c2ccccn2)CC1)c1ccc(F)cc1`, for which the activity (max response) was -12.5% (inactive). On the same count and under the same terms, under `CCc1cc(Nc2nccc(-c3c(-c4ccc(OC)c(C(=O)Nc5c(F)cccc5F)c4)nc4ccccn34)n2)c(OC)cc1N1CCC(N2CCN(S(C)(=O)=O)CC2)CC1` stands -11.3% (inactive); under `CCC(=O)Oc1ccc2c(c1)CC[C@@H]1[C@@H]2CC[C@@]2(C)[C@H]1C[C@@H](OC(=O)CC)[C@@H]2OC(=O)CC`, 0.953% (inactive). For the compound `C[C@H](N)C(=O)N[C@@H](C)C(=O)NC1[C@H]2CN(c3nc4c(cc3F)c(=O)c(C(=O)O)cn4-c3ccc(F)cc3F)C[C@@H]12` (some centres undefined), the activity (max response) was -13.3% (inactive). Same read-out and setting: for `COc1ccc2cc(CCC(C)=O)ccc2c1` the value was 2.06% (inactive). In the case of `COc1ccc([C@@H]2Sc3ccccc3NC(=O)[C@@H]2O)cc1`, the Potency was 7.31 µM (active). As for `C=CC[N+]1([C@H]2C[C@H]3[C@@H]4CC[C@H]5C[C@H](O)[C@@H](N6CCOCC6)C[C@]5(C)[C@H]4CC[C@]3(C)[C@H]2OC(C)=O)CCCC1`, the activity (max response) was -12.6% (inactive). The same measure, in the same setting: under `CCCCN(CCCC)C(C(N)=O)c1ccc(OC)cc1` (centres undefined) stands 14.1% (inactive). On the same count and under the same terms, under `COc1ccc(-n2c(SCCCN3C(=O)c4cccc5cccc(c45)C3=O)nnc2-c2ccncc2)cc1` stands -14.9% (inactive).

Regarding `O=C(Cc1ccccc1)Nc1nnc(CCSCCc2nnc(NC(=O)Cc3ccccc3)s2)s1`, the activity (max response) was 11.1% (inactive).

Regarding `C/C=C(/C(=C/C)c1ccc(OC(C)=O)cc1)c1ccc(OC(C)=O)cc1`, the Potency is 18.4 µM (active). Turning to `CC(C)NC[C@@H](O)COc1cccc2ccccc12`, the activity (max response) is -19.3% (inactive). On the same count and under the same terms, for `Cc1c(Cl)cccc1S(=O)(=O)Nc1nc(CCN2CCOCC2=O)cs1` the value was 12.4% (inactive); for `Nc1n[n+]([O-])c2ccccc2[n+]1[O-]`, -11.6% (inactive).

For `CCn1c(=O)c2c(nc(/C=C/c3ccc(OC)c(OC)c3)n2C)n(CC)c1=O`, the activity (max response) was -21.5% (inactive).

As to `O=C(O)c1c(O)c(-c2ccccc2)nc2ccccc12`, the activity (max response) was 3.37% (inactive). In the case of `C[C@H]1CN(C2COC2)CCN1c1ccc(Nc2cc(-c3ccnc(N4CCn5c(cc6c5CC(C)(C)C6)C4=O)c3CO)cn(C)c2=O)nc1`, the activity (max response) was 10.6% (inactive). Still for that read-out and setting: for `CC(=C(CCOC(=O)C(C)C)SSC(CCOC(=O)C(C)C)=C(C)N(C=O)Cc1cnc(C)nc1N)N(C=O)Cc1cnc(C)nc1N` the value was 9% (inactive); for `Cn1cc(C(=O)[C@@H]2CCc3nc[nH]c3C2)c2ccccc21`, -8.02% (inactive).
